# The campaign covered roughly 5,700 compounds. About 85 (1%) were called active. No stated cut-off is given here; in the data, active means p53-positive nuclei above about 36% (passing the limit was not always enough); inactive means the rest. The sample as a whole holds a higher share of actives than the screen did.
# Columns and labels:
# [1] = p53 stabilisation in HPV-positive human cells, imaging, p53-positive nuclei imaging, 24 h, 48 h (AID 1508601); settings: 24/48 h
# [2] = biological target: Cellular tumor antigen p53 (Homo sapiens) (UniProt P04637); test: as above; settings: 24/48 h, stronger effect = higher value
# [3] = measured here: cell number at 24 h, Library stock concentration: 3.33 mM
# [4] = measured here: cell number at 48 h, Library stock concentration: 3.33 mM
# [5] = Library stock concentration: 3.33 mM
# [6] = measured here: p53 positive nuclei at 24 h, Library stock concentration: 3.33 mM
# [7] = measured here: cell number at 24 h, Library stock concentration: 80 uM
# [8] = measured here: cell number at 24 h, Library stock concentration: 400 uM
# [9] = measured here: cell number at 24 h, Library stock concentration: 2 mM
# [10] = measured here: cell number at 24 h, Library stock concentration: 10 mM
# [11] = measured here: cell number at 48 h, Library stock concentration: 80 uM
# [12] = measured here: cell number at 48 h, Library stock concentration: 400 uM
# [13] = measured here: cell number at 48 h, Library stock concentration: 2 mM
# [14] = measured here: cell number at 48 h, Library stock concentration: 10 mM
# [15] = Library stock concentration: 80 uM
# [16] = Library stock concentration: 400 uM
# [17] = Library stock concentration: 2 mM
# [18] = Library stock concentration: 10 mM
# [19] = measured here: p53 positive nuclei at 24 h, Library stock concentration: 80 uM
# [20] = measured here: p53 positive nuclei at 24 h, Library stock concentration: 400 uM
# [21] = measured here: p53 positive nuclei at 24 h, Library stock concentration: 2 mM
# [22] = measured here: p53 positive nuclei at 24 h, Library stock concentration: 10 mM
# [23] = measured here: cell number at 24 h, concentration not given here
# [24] = measured here: cell number at 48 h, concentration not given here
# [25] = measured here: p53 positive nuclei at 24 h, concentration not given here
# Chain of Cellular tumor antigen p53 (Homo sapiens) (P04637 whole entry, looked up): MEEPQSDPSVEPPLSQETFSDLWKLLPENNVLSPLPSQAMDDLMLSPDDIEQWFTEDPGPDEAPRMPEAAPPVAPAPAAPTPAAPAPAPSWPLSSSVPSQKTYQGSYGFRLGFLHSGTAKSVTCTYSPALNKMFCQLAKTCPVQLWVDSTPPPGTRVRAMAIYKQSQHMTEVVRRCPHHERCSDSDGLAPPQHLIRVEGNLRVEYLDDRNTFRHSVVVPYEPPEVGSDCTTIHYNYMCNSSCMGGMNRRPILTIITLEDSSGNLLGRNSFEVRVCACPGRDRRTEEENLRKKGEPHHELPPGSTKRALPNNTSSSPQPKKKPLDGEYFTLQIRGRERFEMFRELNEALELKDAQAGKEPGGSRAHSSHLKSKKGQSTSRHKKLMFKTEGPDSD
compound,measurement,setting,value
O=c1[nH]c2ccc(Cl)cc2c(NC2CN3CCC2CC3)c1-c1nc2ccccc2[nH]1 (stereo not drawn),"nuclei count, normalised",[1]; [3],52.7%
same,"nuclei count, normalised",[1]; [4],33.7%
same,"p53-positive nuclei, normalised",[2]; [5],34% (inactive)
same,"p53-positive nuclei, normalised",[2]; [6],8.33%
C[C@]12C=CC(=O)C=C1CC[C@@H]1[C@@H]2CC[C@]2(C)OC(=O)CC[C@@H]12,"nuclei count, normalised",[1]; [7],87.6%
same,"nuclei count, normalised",[1]; [8],90.3%
same,"nuclei count, normalised",[1]; [9],93%
same,"nuclei count, normalised",[1]; [10],89.5%
same,"nuclei count, normalised",[1]; [11],95.1%
same,"nuclei count, normalised",[1]; [12],95%
same,"nuclei count, normalised",[1]; [13],99.5%
same,"nuclei count, normalised",[1]; [14],97.4%
same,"p53-positive nuclei, normalised",[2]; [15],-0.0445% (inactive)
same,"p53-positive nuclei, normalised",[2]; [16],0.096% (inactive)
same,"p53-positive nuclei, normalised",[2]; [17],-0.0494% (inactive)
same,"p53-positive nuclei, normalised",[2]; [18],-0.00393% (inactive)
same,"p53-positive nuclei, normalised",[2]; [19],-0.0455%
same,"p53-positive nuclei, normalised",[2]; [20],0.101%
same,"p53-positive nuclei, normalised",[2]; [21],0.166%
same,"p53-positive nuclei, normalised",[2]; [22],-0.0487%
O=C1C(=O)c2cccc3cccc1c23,"nuclei count, normalised",[1]; [7],115%
same,"nuclei count, normalised",[1]; [8],118%
same,"nuclei count, normalised",[1]; [9],118%
same,"nuclei count, normalised",[1]; [10],109%
same,"nuclei count, normalised",[1]; [11],119%
same,"nuclei count, normalised",[1]; [12],112%
same,"nuclei count, normalised",[1]; [13],115%
same,"nuclei count, normalised",[1]; [14],115%
same,"p53-positive nuclei, normalised",[2]; [15],0.0597% (inactive)
same,"p53-positive nuclei, normalised",[2]; [16],0.0621% (inactive)
same,"p53-positive nuclei, normalised",[2]; [17],0.165% (inactive)
same,"p53-positive nuclei, normalised",[2]; [18],0.252% (inactive)
same,"p53-positive nuclei, normalised",[2]; [19],-0.0696%
same,"p53-positive nuclei, normalised",[2]; [20],-0.0154%
same,"p53-positive nuclei, normalised",[2]; [21],0.208%
same,"p53-positive nuclei, normalised",[2]; [22],0.327%
O=C1c2ccccc2C(=O)c2ccccc21,"nuclei count, normalised",[1]; [23],102%
same,"nuclei count, normalised",[1]; [24],96.8%
same,"p53-positive nuclei, normalised",[2]; concentration not given here,-0.00139% (inactive)
same,"p53-positive nuclei, normalised",[2]; [25],-0.102%
CC1=CC(=O)c2c(O)cccc2C1=O,"nuclei count, normalised","[1]; measured here: cell number at 24 h, Library stock concentration: 500 nM",119%
same,"nuclei count, normalised","[1]; measured here: cell number at 24 h, Library stock concentration: 1.5 uM",116%
same,"nuclei count, normalised","[1]; measured here: cell number at 24 h, Library stock concentration: 4.6 uM",126%
same,"nuclei count, normalised","[1]; measured here: cell number at 24 h, Library stock concentration: 13.7 uM",115%
same,"nuclei count, normalised","[1]; measured here: cell number at 24 h, Library stock concentration: 41 uM",118%
same,"nuclei count, normalised","[1]; measured here: cell number at 24 h, Library stock concentration: 123 uM",108%
same,"nuclei count, normalised","[1]; measured here: cell number at 24 h, Library stock concentration: 370 uM",94.6%
same,"nuclei count, normalised","[1]; measured here: cell number at 24 h, Library stock concentration: 1.111 mM",55.5%
same,"nuclei count, normalised","[1]; measured here: cell number at 24 h, Library stock concentration: 3.333 mM",48.6%
same,"nuclei count, normalised",[1]; [10],49%
same,"nuclei count, normalised","[1]; measured here: cell number at 48 h, Library stock concentration: 500 nM",113%
same,"nuclei count, normalised","[1]; measured here: cell number at 48 h, Library stock concentration: 1.5 uM",115%
same,"nuclei count, normalised","[1]; measured here: cell number at 48 h, Library stock concentration: 4.6 uM",120%
same,"nuclei count, normalised","[1]; measured here: cell number at 48 h, Library stock concentration: 13.7 uM",115%
same,"nuclei count, normalised","[1]; measured here: cell number at 48 h, Library stock concentration: 41 uM",118%
same,"nuclei count, normalised","[1]; measured here: cell number at 48 h, Library stock concentration: 123 uM",111%
same,"nuclei count, normalised","[1]; measured here: cell number at 48 h, Library stock concentration: 370 uM",102%
same,"nuclei count, normalised","[1]; measured here: cell number at 48 h, Library stock concentration: 1.111 mM",32.4%
same,"nuclei count, normalised","[1]; measured here: cell number at 48 h, Library stock concentration: 3.333 mM",31.9%
same,"nuclei count, normalised",[1]; [14],32.5%
same,"p53-positive nuclei, normalised",[2]; Library stock concentration: 500 nM,-0.129% (inactive)
same,"p53-positive nuclei, normalised",[2]; Library stock concentration: 1.5 uM,-0.0912% (inactive)
same,"p53-positive nuclei, normalised",[2]; Library stock concentration: 4.6 uM,0.131% (inactive)
same,"p53-positive nuclei, normalised",[2]; Library stock concentration: 13.7 uM,-0.0585% (inactive)
same,"p53-positive nuclei, normalised",[2]; Library stock concentration: 41 uM,-0.0569% (inactive)
same,"p53-positive nuclei, normalised",[2]; Library stock concentration: 123 uM,0.196% (inactive)
same,"p53-positive nuclei, normalised",[2]; Library stock concentration: 370 uM,-0.0821% (inactive)
same,"p53-positive nuclei, normalised",[2]; Library stock concentration: 1.111 mM,48.3% (active)
same,"p53-positive nuclei, normalised",[2]; Library stock concentration: 3.333 mM,2.14% (inactive)
same,"p53-positive nuclei, normalised",[2]; [18],-0.248% (inactive)
same,"p53-positive nuclei, normalised","[2]; measured here: p53 positive nuclei at 24 h, Library stock concentration: 500 nM",0.0252%
same,"p53-positive nuclei, normalised","[2]; measured here: p53 positive nuclei at 24 h, Library stock concentration: 1.5 uM",0.031%
same,"p53-positive nuclei, normalised","[2]; measured here: p53 positive nuclei at 24 h, Library stock concentration: 4.6 uM",-0.0368%
same,"p53-positive nuclei, normalised","[2]; measured here: p53 positive nuclei at 24 h, Library stock concentration: 13.7 uM",0.0863%
same,"p53-positive nuclei, normalised","[2]; measured here: p53 positive nuclei at 24 h, Library stock concentration: 41 uM",-0.027%
same,"p53-positive nuclei, normalised","[2]; measured here: p53 positive nuclei at 24 h, Library stock concentration: 123 uM",0.171%
same,"p53-positive nuclei, normalised","[2]; measured here: p53 positive nuclei at 24 h, Library stock concentration: 370 uM",0.0792%
same,"p53-positive nuclei, normalised","[2]; measured here: p53 positive nuclei at 24 h, Library stock concentration: 1.111 mM",61.6%
same,"p53-positive nuclei, normalised","[2]; measured here: p53 positive nuclei at 24 h, Library stock concentration: 3.333 mM",3.81%
same,"p53-positive nuclei, normalised",[2]; [22],-0.148%
C[C@]12NC(Cc3ccccc31)c1ccccc12,"nuclei count, normalised",[1]; [3],121%
same,"nuclei count, normalised",[1]; [4],112%
same,"p53-positive nuclei, normalised",[2]; [5],-0.107% (inactive)
same,"p53-positive nuclei, normalised",[2]; [6],-0.588%
CCCCC/C=C\C/C=C\C/C=C\C/C=C\CCCC(=O)NCCF,"nuclei count, normalised",[1]; [23],90.3%
same,"nuclei count, normalised",[1]; [24],90.8%
same,"p53-positive nuclei, normalised",[2]; concentration not given here,0.105% (inactive)
same,"p53-positive nuclei, normalised",[2]; [25],-0.0127%

# — PubChem BioAssay AID1508601 (ICCB-Longwood Screening Facility, Harvard Medical School, 2020)
